Assay [1] has as its system Plasmodium falciparum Sir2 (PF13_0152, Sir2A). The assay can be described thus: Plasmodium falciparum Sir2A binding compounds – biochemical, small-molecule microarray, 635 nm fluorescence, primary screen (AID 1098).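 Also: score merges spot fluorescence intensity with its signal-to-noise ratio.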 The note with it: fluorescence 635 nm, higher = more signal.
The nature of assay [2]: probe aDKK1 binding to arrayed compounds – biochemical, biotinylated probe, 635/667 nm fluorescence, primary screen (AID 1099).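 Also: score merges 667nm spot fluorescence with signal to noise across triplicate slides.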 The conditions noted are these: small-molecule microarray, higher = more signal.
The nature of assay [3]: probe aCHRDL2 binding to arrayed compounds – biochemical, biotinylated probe, 635/667 nm fluorescence, primary screen (AID 1100). The conditions noted are these: small-molecule microarray, higher = more signal.
Assay [4] in a line: change in splice reporter luminescence, either direction, cell-based, HEK293, spliceosome inhibition project, primary screen (AID 1101).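 Also: HEK293 cells carrying a splicing-competent luciferase reporter gene; test concentration not given here.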 The note with it: HEK293 splicing luciferase reporter, 24 h, higher = more signal, called active from +8 up or from −8 down.
Assay [5] deals with Fibroblast growth factor 10 (Homo sapiens) (UniProt O15520). In words: compounds binding fibroblast growth factor 10 – biochemical, small-molecule microarray, 635 nm fluorescence, primary screen (AID 1102). The conditions noted are these: FGF10 binding, fluorescence 635 nm, higher = more signal.
Chain of Fibroblast growth factor 10 (Homo sapiens) (O15520 whole entry, looked up): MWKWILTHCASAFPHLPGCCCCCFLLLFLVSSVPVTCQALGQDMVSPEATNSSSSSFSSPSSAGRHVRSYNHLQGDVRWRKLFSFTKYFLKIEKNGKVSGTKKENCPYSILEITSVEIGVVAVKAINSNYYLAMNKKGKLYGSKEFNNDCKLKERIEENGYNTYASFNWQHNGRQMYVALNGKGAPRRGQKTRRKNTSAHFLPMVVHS
For assay [6], the system named is glycogen synthase kinase-3 (GSK3A per assay name; protocol says GSK3B). The assay can be described thus: compounds binding glycogen synthase kinase-3 – biochemical, small-molecule microarray, 635 nm fluorescence, GSK3A, primary screen (AID 1103). Also: the record names both GSK3A and GSK3B. The conditions noted are these: fluorescence 635 nm, higher = more signal.
Assay [7] has as its target Epidermal growth factor receptor (Homo sapiens) (UniProt P00533). In words: compounds binding epidermal growth factor receptor – biochemical, small-molecule microarray, 635 nm fluorescence, primary screen (AID 1104).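 Also: score merges 667 nm emission intensity with spot signal to noise over triplicate slides.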 The note with it: EGFR binding, higher = more signal.
For assay [8], the target named is Follistatin-related protein 3 (Homo sapiens) (UniProt O95633). The assay can be described thus: compounds binding follistatin-related protein 3 – biochemical, small-molecule microarray, 635 nm fluorescence, primary screen (AID 1105).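 Also: score merges emission near 667 nm and signal to noise per printed spot across three slides.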 The conditions noted are these: FSTL3 binding, higher = more signal.
Chain of Follistatin-related protein 3 (Homo sapiens) (O95633 whole entry, looked up): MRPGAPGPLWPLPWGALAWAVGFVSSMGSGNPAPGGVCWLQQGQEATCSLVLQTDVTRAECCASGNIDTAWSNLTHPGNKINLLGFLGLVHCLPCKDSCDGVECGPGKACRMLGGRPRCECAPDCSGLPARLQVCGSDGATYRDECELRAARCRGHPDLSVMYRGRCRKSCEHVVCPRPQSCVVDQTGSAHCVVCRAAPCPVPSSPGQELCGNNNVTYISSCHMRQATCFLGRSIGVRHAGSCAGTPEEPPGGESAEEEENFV
In assay [9] the target is Dickkopf-related protein 1 (Homo sapiens) (UniProt O94907). The assay can be described thus: small molecules binding DKK1 protein – biochemical, small-molecule microarray, 635 nm fluorescence scan, primary screen (AID 1106).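 Also: score merges emission near 667 nm with signal to noise over three replicate slides.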 The note with it: higher = more signal.
Chain of Dickkopf-related protein 1 (Homo sapiens) (O94907 whole entry, looked up): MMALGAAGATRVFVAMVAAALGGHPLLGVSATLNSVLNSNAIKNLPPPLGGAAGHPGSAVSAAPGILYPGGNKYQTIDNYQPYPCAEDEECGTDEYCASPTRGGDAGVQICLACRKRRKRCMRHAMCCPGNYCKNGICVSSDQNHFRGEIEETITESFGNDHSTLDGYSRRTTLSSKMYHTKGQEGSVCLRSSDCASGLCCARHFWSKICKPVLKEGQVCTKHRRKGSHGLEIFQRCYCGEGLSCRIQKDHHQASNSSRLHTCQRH
Assay [10] relates to Inhibin beta A chain (activin A). The assay can be described thus: small molecules binding activin A – biochemical, small-molecule microarray, 635 nm fluorescence scan, primary screen (AID 1107).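 Also: mouse activin A protein probed at 4.33 µg/mL on printed slides; score merges bound-protein fluorescence near 667 nm with spot signal-to-noise.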 The note with it: INHBA, higher = more signal.
For assay [11], the system named is Human papillomavirus type 1a protein E7 (residues 44-93). The assay can be described thus: small molecules binding HPV E7 44-93 – biochemical, small-molecule microarray, residues 44-93, 635 nm fluorescence, primary screen (AID 1108).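 Also: E7 fragment applied at 1 µg/mL in TBST for 1 h at 4 C; score combines spot fluorescence with its signal to noise ratio.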 The note with it: fluorescence 635 nm, higher = more signal.
A short description of assay [12]: hepatitis C replication reporter changes, two-sided – Huh7 cells, luciferase reporter, HCV replication inhibitor project, primary screen (AID 1109).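 Also: huh7 hepatoma cells harbouring a luciferase neomycin HCV replicon reporter; luciferase luminescence as measure of HCV replicon replication; test concentration not given here.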 The conditions noted are these: Huh7 HCV replicon luciferase reporter, 48 h; higher = more signal.
The target of assay [13] is Left-right determination factor 2 (Homo sapiens) (UniProt O00292). The assay can be described thus: small molecules binding LEFTY2 protein – biochemical, small-molecule microarray, 635 nm fluorescence scan, primary screen (AID 1110). The note with it: higher = more signal.
Chain of Left-right determination factor 2 (Homo sapiens) (O00292 whole entry, looked up): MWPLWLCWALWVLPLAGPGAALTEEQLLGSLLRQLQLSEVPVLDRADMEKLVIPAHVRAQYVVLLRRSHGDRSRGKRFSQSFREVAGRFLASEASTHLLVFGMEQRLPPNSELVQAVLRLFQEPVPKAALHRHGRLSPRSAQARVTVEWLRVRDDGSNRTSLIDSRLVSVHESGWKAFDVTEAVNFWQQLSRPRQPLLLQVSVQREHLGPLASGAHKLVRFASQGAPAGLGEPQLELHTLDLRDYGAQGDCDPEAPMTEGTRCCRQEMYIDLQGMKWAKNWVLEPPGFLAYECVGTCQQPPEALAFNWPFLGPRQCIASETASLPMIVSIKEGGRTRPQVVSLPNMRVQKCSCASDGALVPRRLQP
Assay [14] addresses Calmodulin-1 (Homo sapiens) (UniProt P0DP23). The assay can be described thus: small molecules binding calmodulin-1 with EGTA – biochemical, small-molecule microarray, Cy5-labelled CALM1, profiling panel (AID 1111).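 Also: labelled calmodulin applied in Tris saline Tween buffer holding calcium plus EGTA and DTT.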 The note with it: Cy5-CALM1 binding fluorescence, higher = more signal.
Assay [15] has the same target. The assay can be described thus: small molecules binding Ca-loaded calmodulin-1 – biochemical, small-molecule microarray, Cy5-labelled CALM1, plus calcium, artefact control for SMM control-protein annotation, profiling panel (AID 1112).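 Also: score merges spot fluorescence with signal to noise from triplicate slides.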 The note with it: Cy5-CALM1 binding fluorescence, higher = more signal.
A short description of assay [16]: probe aWnt5a binding to arrayed compounds – biochemical, biotinylated probe, 635/667 nm fluorescence, primary screen (AID 1113).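 Also: score merges 667 nm fluorescence intensity with signal-to-noise per printed feature.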 The conditions noted are these: small-molecule microarray, higher = more signal.
Assay [17] in a line: probe aShh binding to arrayed compounds – biochemical, biotinylated probe, 635/667 nm fluorescence, primary screen (AID 1114).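 Also: probe is biotin-labelled aShh protein from a stem cell growth factor screen; measures binding of labelled protein to compounds printed on the slide; score merges feature fluorescence at 667 nm with signal-to-noise.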 The note with it: small-molecule microarray, higher = more signal.
Assay [18] in a line: probe aNog binding to arrayed compounds – biochemical, biotinylated probe, 635/667 nm fluorescence, primary screen (AID 1115).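 Also: probe is biotinylated aNog protein used at 0.15 µg/mL for 1 h at 4 C; z-score combines 667 nm fluorescence of each spot with its signal to noise.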 The conditions noted are these: small-molecule microarray, higher = more signal.
Assay [19] addresses Torsin-1A-interacting protein 1 (Homo sapiens) (UniProt Q5JTV8). The assay can be described thus: compound microarray binding of lysate hLAP1 – cell lysate, small-molecule microarray, COS7 lysate, 635/667 nm fluorescence, primary screen (AID 1116). The note with it: 635 nm fluorescence, higher = more signal.
Assay [20] has as its target Alpha-bungarotoxin (Bungarus multicinctus) (UniProt P60615). The assay can be described thus: compounds binding labelled alpha-BTX control protein – biochemical, small-molecule microarray, Alexa647 label, 635/667 nm fluorescence, artefact control for SMM control protein annotation, profiling panel (AID 1117). The conditions noted are these: alpha-BTX-A647 binding fluorescence, higher = more signal.

“And” between values parts separate entries of the source, which are not always exact repeats. Identical values can stand only once. The source made the active and inactive calls.

From PubChem BioAssay come the findings set out here.

Chain of Torsin-1A-interacting protein 1 (Homo sapiens) (Q5JTV8 whole entry, looked up): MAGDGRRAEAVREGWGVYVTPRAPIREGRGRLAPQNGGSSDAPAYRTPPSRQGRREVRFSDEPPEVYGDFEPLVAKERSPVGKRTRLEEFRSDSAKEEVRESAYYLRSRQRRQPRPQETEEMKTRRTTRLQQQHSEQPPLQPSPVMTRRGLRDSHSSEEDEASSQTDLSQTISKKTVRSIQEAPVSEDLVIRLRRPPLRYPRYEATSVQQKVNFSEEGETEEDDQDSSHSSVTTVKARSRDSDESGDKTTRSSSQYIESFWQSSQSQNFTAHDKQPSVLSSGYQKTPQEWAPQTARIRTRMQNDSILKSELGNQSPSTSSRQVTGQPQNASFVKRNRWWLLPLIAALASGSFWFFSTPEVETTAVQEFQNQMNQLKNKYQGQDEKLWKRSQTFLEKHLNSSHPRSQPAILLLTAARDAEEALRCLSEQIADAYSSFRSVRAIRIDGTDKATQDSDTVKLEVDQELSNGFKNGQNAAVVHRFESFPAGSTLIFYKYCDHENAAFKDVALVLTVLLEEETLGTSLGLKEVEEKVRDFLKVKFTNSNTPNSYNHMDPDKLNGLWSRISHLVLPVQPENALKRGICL
Chain of Epidermal growth factor receptor (Homo sapiens) (P00533 whole entry, looked up): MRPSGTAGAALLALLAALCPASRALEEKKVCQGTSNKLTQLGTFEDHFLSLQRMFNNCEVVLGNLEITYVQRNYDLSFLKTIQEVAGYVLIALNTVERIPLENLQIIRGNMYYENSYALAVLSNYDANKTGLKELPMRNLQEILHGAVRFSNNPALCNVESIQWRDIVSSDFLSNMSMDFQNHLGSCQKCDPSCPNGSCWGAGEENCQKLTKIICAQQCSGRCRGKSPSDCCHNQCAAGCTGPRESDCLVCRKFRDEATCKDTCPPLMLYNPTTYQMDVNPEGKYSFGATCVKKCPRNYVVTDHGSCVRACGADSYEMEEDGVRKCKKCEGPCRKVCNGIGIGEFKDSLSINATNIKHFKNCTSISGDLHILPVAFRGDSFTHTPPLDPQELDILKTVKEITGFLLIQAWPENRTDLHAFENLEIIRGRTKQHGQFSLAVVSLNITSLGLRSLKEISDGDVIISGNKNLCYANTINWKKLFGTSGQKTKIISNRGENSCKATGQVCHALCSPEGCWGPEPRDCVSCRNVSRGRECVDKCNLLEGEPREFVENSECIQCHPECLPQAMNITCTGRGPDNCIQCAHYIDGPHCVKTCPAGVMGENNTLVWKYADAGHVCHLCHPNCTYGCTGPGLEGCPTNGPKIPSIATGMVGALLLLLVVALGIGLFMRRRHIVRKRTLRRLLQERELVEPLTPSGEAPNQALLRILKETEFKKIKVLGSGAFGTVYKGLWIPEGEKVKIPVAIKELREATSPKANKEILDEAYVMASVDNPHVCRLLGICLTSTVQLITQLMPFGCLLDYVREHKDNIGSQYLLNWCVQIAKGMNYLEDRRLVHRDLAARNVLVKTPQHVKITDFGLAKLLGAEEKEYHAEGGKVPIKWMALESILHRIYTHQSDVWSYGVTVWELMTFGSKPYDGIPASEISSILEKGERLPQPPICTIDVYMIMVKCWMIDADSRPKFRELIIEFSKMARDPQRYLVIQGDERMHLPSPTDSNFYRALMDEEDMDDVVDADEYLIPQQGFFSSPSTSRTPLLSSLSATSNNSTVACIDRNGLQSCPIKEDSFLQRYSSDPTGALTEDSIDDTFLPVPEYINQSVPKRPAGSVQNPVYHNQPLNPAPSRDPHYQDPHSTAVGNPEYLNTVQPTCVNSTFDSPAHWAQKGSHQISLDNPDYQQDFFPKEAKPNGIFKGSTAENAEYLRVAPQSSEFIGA
Chain of Alpha-bungarotoxin (Bungarus multicinctus) (P60615 whole entry, looked up): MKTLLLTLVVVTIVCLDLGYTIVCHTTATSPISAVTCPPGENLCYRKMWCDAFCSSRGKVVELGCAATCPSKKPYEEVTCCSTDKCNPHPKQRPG

For the compound `CCCNC(=O)OC[C@H]1O[C@H](CCON=C(C)CCC(=O)OC[C@H]2O[C@H](C#Cc3ccccc3)C=C[C@@H]2Oc2ccc(C)cc2)C=C[C@@H]1Oc1ccc(OC)cc1`, the composite z-score was 0.352 in [1]; -0.193 in assay [2]; -0.148 in [3]; -0.397 in [5]; -0.952 in assay [6]; -0.501 in assay [7]. The composite z-score in assay [8] is -0.637; in assay [9] it was -0.121; in [10] it was 0.711; in assay [11], -1.27; in assay [13] it was 0.272; in assay [14], -0.309. The composite z-score in [15] was -0.465; in assay [16] it was -0.258; in assay [17], -0.174; in assay [18], -0.332; in assay [19], -0.492; in [20] it was 0.0642. Besides, the z-score in assay [4] was -0.301 (inactive); in assay [12], -0.564.
As to `C[N+](C)(C)CCCCNC(=O)[C@@H]1C[C@@H]2C(=O)N[C@@H](CCCC[N+](C)(C)C)C(=O)N2[C@@H]1c1cccc(OCCO)c1`, the composite z-score is 1.03 and 0.616 in assay [1]; 0.0631 and 0.217 in assay [2]; -0.0665 and 0.574 in assay [3]; 1.51 and 1.4 in assay [5]; 1.35 and 0.785 in assay [6]; 1.33 and 0.0943 in assay [7]. Besides, the composite z-score in [8] was 1.5 and 1.33; in assay [9], 2.14 and 1.67; in assay [10], 0.804 and -0.833; in assay [11], 0.845 and 0.331; in assay [13], 1.59 and 1.49; in assay [14], -1.47 and -1.67. The composite z-score in assay [15] is -2.01 and -0.543; in assay [16] it was -0.0758 and 0.048; in assay [17] it was 0.23 and -0.0232; in [18] it was -0.12 and 0.0139; in assay [19] it was 2.23 and 1.62; in [20], -0.257 and 1.62. Also, the z-score in assay [4] was -0.21 (inactive) and 0.129 (inactive); in [12] it was -0.552 and -0.848.
As for `COC(=O)C1=C(C)N(Cc2ccccc2)[C@]23O[C@](C(=O)OC)(C(=O)N2[C@@H]1c1ccccc1)[C@@H](c1ccccc1)[C@@H]3C(=O)c1ccccc1`, the composite z-score in [1] was -0.104 and 0.177; in assay [2] it was 0.107 and 0.263; in assay [3] it was -0.0791 and -0.347; in assay [5] it was 0.0494 and 0.417; in [6] it was 0.338 and -0.145; in [7] it was 0.0596 and 0.511. Besides, the composite z-score was 0.208 and 0.524 in assay [8]; 0.217 and 0.967 in assay [9]; -0.431 and 1.21 in assay [10]; 0.189 and -0.932 in assay [11]; 0.494 and 0.9 in assay [13]; 1.43 and -1.06 in assay [14]. In addition, the composite z-score in assay [15] is 0.589 and -0.256; in assay [16], -0.0417 and -0.137; in assay [17], -0.276 and -0.16; in assay [18], -0.0315 and -0.226; in [19], 0.296 and -0.228; in [20], 0.932 and -0.0514. For the same compound, the z-score in [4] is -1.55 (inactive) and -0.5 (inactive); in assay [12] it was 0.989 and 0.471.
`CC(CO)N1C(=O)[C@@H]2C3C(=O)OCCC=C[C@H]3OC23C=CCN(C(C)(C)C)C(=O)[C@@H]13` (stereo not given in full): the composite z-score was -0.117 and -0.15 in [1]; -0.216 and 0.073 in assay [2]; 0.254 and 0.178 in assay [3]; -0.941 and 0.229 in assay [5]; -0.875 and 0.449 in assay [6]; -0.839 and -0.726 in [7]. Besides, the composite z-score in assay [8] was -0.464 and 0.008; in assay [9] it was -0.476 and -0.008; in assay [10] it was 0.298 and 1.11; in [11], -0.925 and -1; in assay [13] it was -1.51 and -0.114; in assay [14] it was -0.286 and -0.991. Moreover, the composite z-score is 1.02 and -1.03 in assay [15]; -0.222 and -0.0584 in assay [16]; -0.168 and -0.0553 in assay [17]; -0.219 and -0.46 in assay [18]; 0.232 and 1.48 in [19]; -2.94 and -0.198 in assay [20]. Moreover, the z-score in [4] is 0.612 (inactive) and -0.541 (inactive); in [12], -0.319 and -0.502.
`CC(C)OC(=O)C=C1C[C@@H](c2ccccc2)O[C@@H](c2ccccc2)O1`: the composite z-score in [1] was 0.733 and 1.54; in [2] it was 0.164 and 0.272; in assay [3], 0.0614 and 0.847; in assay [5] it was 1.45 and 1.42; in assay [6], 1.34 and 1.31; in assay [7], 0.65 and 0.664. The composite z-score in [8] is 1.44 and 1.41; in assay [9], 0.527 and 0.481; in assay [10], -0.0632 and 1.05; in assay [11] it was 1.48 and 1.45; in [13], 0.826 and 0.795; in assay [14] it was 0.056 and 1.23. Also, the composite z-score is -0.147 and -0.505 in assay [15]; 0.166 and 0.0915 in [16]; -0.185 and 0.131 in assay [17]; 0.286 and 0.403 in assay [18]; 1.3 and 1.28 in [19]; 1.03 and 1.75 in [20]. Further, the z-score was 0.0661 (inactive) and 2.56 (inactive) in assay [4]; -2.1 and -1.36 in assay [12].
